# Measurements from the supplement of paper PMC8253809.
# “And” between values parts separate entries of the source, which are not always exact repeats. Equal values may be shown once.
# System: HNSC
# Test: growth inhibition (% activity, log2 RLU normalised to DMSO / staurosporine); higher = more growth inhibition
# Details: 33 µM
# Outline: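 For each approved drug, the growth-inhibition value is the replicate median of per-plate normalised CellTiter-Glo data. Luminescence was log2-transformed and expressed as % activity between solvent and positive control wells. Drugs were applied in triplicate at a single final concentration of about 33 μM for 7 days at 37 °C, 5% CO2 to pHGG cell lines and H9-derived neural stem cells.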
row,SMILES,growth inhibition
1,N=C(N)c1ccc(OCCCCCOc2ccc(C(=N)N)cc2)cc1,43.6%
2,Cc1c(-c2ccccc2)oc2c(C(=O)OCCN3CCCCC3)cccc2c1=O,-2.8%
3,O=P(O)(O)C(Cl)(Cl)P(=O)(O)O,0.239%
4,CCOC(=O)c1c(CSc2ccccc2)n(C)c2cc(Br)c(O)c(CN(C)C)c12,53.4%
5,O=C(O)c1cc(=O)c2ccccc2o1,-0.975%
6,O=C(Nc1cccc2c(=O)cc(-c3nnn[nH]3)oc12)c1ccc(OCCCCc2ccccc2)cc1,52.4%
7,CC(C(=O)O)c1cccc(Oc2ccccc2)c1 (centres undefined),0.908% and -1.16%
8,CC(C[N+](C)(C)C)OC(N)=O (centres undefined),-4.04%
9,CC1(C)O[C@@H]2C[C@H]3[C@@H]4C[C@H](F)C5=CC(=O)C=C[C@]5(C)[C@@]4(F)[C@@H](O)C[C@]3(C)[C@]2(C(=O)CO)O1,1.69%
10,CC(=O)OCC(=O)[C@@]1(O)CC[C@H]2[C@@H]3CCC4=CC(=O)CC[C@]4(C)[C@H]3C(=O)C[C@@]21C,6.87%
11,C[C@@]12C[C@@]3(O)O[C@@H](O1)[C@]1(COC(=O)c4ccccc4)[C@H]3C[C@@]12O[C@@H]1O[C@H](CO)[C@@H](O)[C@H](O)[C@H]1O,-1.36%
12,Cc1ccc(-n2[nH]c(C)c(N=Nc3cccc(-c4cccc(C(=O)O)c4)c3O)c2=O)cc1C,13.7%
13,CCOC(=O)c1ccc(C#Cc2ccc3c(c2)C(C)(C)CCS3)nc1,6.59%
14,CN1C(C(=O)Nc2ccccn2)=C(O)c2sc(Cl)cc2S1(=O)=O,-1.13%
15,CC[C@H]1OC(=O)[C@H](C)[C@@H](O[C@H]2C[C@@](C)(OC)[C@@H](O)[C@H](C)O2)[C@H](C)[C@@H](O[C@@H]2O[C@H](C)C[C@H](N(C)C)[C@H]2O)[C@](C)(O)C[C@@H](C)C(=O)[C@H](C)[C@@H](O)[C@]1(C)O,2.65%
16,Clc1ccccc1CN1CCc2sccc2C1,1.29%
17,CC(C)OC(=O)C(C)(C)Oc1ccc(C(=O)c2ccc(Cl)cc2)cc1,54.6%
18,Clc1ccc(C(c2ccccc2Cl)C(Cl)Cl)cc1 (centres undefined),-1.09%
19,C=CCNC(N)=S,-1.32%
20,Clc1cccc(Cl)c1NC1=NCCN1,2.98%

row,SMILES,growth inhibition
1,CC(C)(C)CC(C)(C)c1ccc(OCCOCC[N+](C)(C)Cc2ccccc2)cc1,82.7%
2,CN(C)CCCN1c2ccccc2CCc2ccc(Cl)cc21,8.46%
3,O=C(NCCN1CCOCC1)c1ccc(Cl)cc1,-1.63%
4,Cc1onc(-c2c(Cl)cccc2Cl)c1C(=O)N[C@@H]1C(=O)N2[C@@H]1SC(C)(C)[C@@H]2C(=O)O,-0.363%
5,C[C@](N)(Cc1ccc(O)c(O)c1)C(=O)O,0.654%
6,CN(C)CCCC1(c2ccc(F)cc2)OCc2cc(C#N)ccc21 (centres undefined),-0.115%
7,CNCCC(Oc1ccc(C(F)(F)F)cc1)c1ccccc1 (centres undefined),1.75%
8,O=C([O-])C(O)[C@H](O)[C@@H](O)[C@H](O)[C@H](O)CO.O=C([O-])C(O)[C@H](O)[C@@H](O)[C@H](O)[C@H](O)CO.[Ca+2] (some centres undefined),2.4%
9,Cc1c(C(=O)NN2CCCCC2)nn(-c2ccc(Cl)cc2Cl)c1-c1ccc(Cl)cc1,11.7%
10,CC(=O)N1CCN(c2ccc(OCC3COC(Cn4ccnc4)(c4ccc(Cl)cc4Cl)O3)cc2)CC1 (centres undefined),7.8%
11,CC(C)(Oc1ccc(CCNC(=O)c2ccc(Cl)cc2)cc1)C(=O)O,1.59%
12,O=C1[C@@H]2[C@H]3CC[C@H](C3)[C@@H]2C(=O)N1C[C@@H]1CCCC[C@H]1CN1CCN(c2nsc3ccccc23)CC1,2.62%
13,CC(C)(Oc1ccc(Cl)cc1)C(=O)O,5.23%
14,Cc1cc(C)nc(NS(=O)(=O)c2ccc(N)cc2)n1,4.45%
15,Cc1cnc(NC(=O)C2=C(O)c3ccccc3S(=O)(=O)N2C)s1,0.475%
16,CNC(=O)c1ccc(N2C(=S)N(c3ccc(C#N)c(C(F)(F)F)c3)C(=O)C2(C)C)cc1F,4.97%
17,COc1cc2c(cc1Cc1cccc(Cl)c1F)c(=O)c(C(=O)O)cn2[C@H](CO)C(C)C,19.8%
18,C=C1CC[C@H](O)C/C1=C/C=C1\CCC[C@]2(C)[C@@H]([C@H](C)/C=C/[C@H](C)C(C)C)CC[C@@H]12,9.22%
19,CC(C)(C)c1ccc(C(O)CCCN2CCC(C(O)(c3ccccc3)c3ccccc3)CC2)cc1 (centres undefined),0.144%
